Inconclusive results are not listed. The source made the active and inactive calls. Unless noted, how the calls were made is not given here.
Tests used:
[1] = qHTS profiling of the MIPE4 collection as inhibitors of Plasmodium falciparum (3D7) proliferation (AID 743344);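 further: scaled between DMSO vehicle wells and 0.29 µM artemisinin as full inhibition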; details: P. falciparum 3D7 in erythrocytes, SYBR Green DNA fluorescence, 72 h; at 28.5 µM unless noted
In short: (§1)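 Erythrocytes infected with P. falciparum (0.3% parasitemia, 2.5% hematocrit) incubated with compounds 72 h at 37 C, 5% CO2. Lysis with saponin/Triton buffer containing SYBR Green I, overnight at room temperature in the dark; DNA fluorescence (485/535 nm) normalised to 0.29 uM artemisinin and DMSO.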

[2] = qHTS profiling of the MIPE4 collection as inhibitors of Plasmodium falciparum (DD2) proliferation (AID 743345); details: P. falciparum Dd2 in erythrocytes, SYBR Green DNA, 72 h; at 28.5 µM unless noted
In short: as §1

[3] = qHTS profiling of the MIPE4 collection as inhibitors of Plasmodium falciparum (DD2) proliferation (Rep 2) (AID 743346); details: P. falciparum Dd2 in erythrocytes, SYBR Green DNA, 72 h; at 28.5 µM unless noted
In short: as §1

[4] = qHTS profiling of the MIPE4 collection as inhibitors of Plasmodium falciparum (HB3) proliferation (AID 743347);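 further: plate controls were DMSO vehicle wells for no effect and artemisinin wells for full effect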; details: P. falciparum HB3 in erythrocytes, SYBR Green DNA, 72 h; at 28.5 µM unless noted
In short: as §1

[5] = High-throughput drug toxicity screening in the BPDCN cell line Gen2.2 (AID 1224824); details: Gen2.2 BPDCN cells; at 45.8 µM (top of the series) unless noted;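 further: cells exposed to compounds for 48 h before reading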
In short: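 Gen2.2, 500 cells/well, phenol red-free RPMI/10% FBS/Pen-Strep; 48 h cpd, 37 °C/5% CO2; CTG lum, 15 min RT. Norm: DMSO = 100%, bortezomib 9.2 uM final = 0%.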

[6] = High-throughput drug toxicity screening in the BPDCN cell line Cal-1 (AID 1224825); details: Cal-1 BPDCN cell viability, qHTS; at 45.8 µM (top of the series) unless noted
In short: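 Exponentially growing Cal-1 cells, 500 per well in phenol red-free RPMI with 10% FBS, were exposed to compounds for 48 h at 37 °C, 5% CO2. Viability was read by CellTiter-Glo luminescence and normalised to DMSO (100%) and 9.2 uM bortezomib (0%).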

[7] = qHTS assay for measurement of the activity of small molecule inhibitors on Zika virus induced Caspase-3 activity in human iPSC derived neural progenitor cells (hNPCs) (AID 1224857; active means well fitted inhibition curve with a large enough effect; further: % of control where 0% means no effect; nearly all actives have a fitted effect of over 65% in size)
In short: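 In medium with heparin 2 ug/ml and cyclopamine 2 uM, hNPCs (350 cells/well) received compound for one hour and then Zika virus at 2 FFU/cell; caspase activity was measured by Caspase-Glo 3/7 luminescence 6 h post-infection.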

Compound	parasite growth, % of DMSO control [1]	parasite growth remaining, % of DMSO control (lower = more inhibition) [2]	parasite growth, % of control (lower = inhibition) [3]	growth, % of control [4]	cell viability, % of control (lower = more cytotoxic) [5]	viability (% of control) [6]	Potency [7]	activity change, negative = inhibition [7]
COc1cc(C)c(Sc2cnc(NC(=O)c3ccc(CNC(C)C(C)C)cc3)s2)cc1C(=O)N1CCN(C(C)=O)CC1 (stereo not drawn)	16.2%	16%	18.9%	4.37%	140%	6.82%	inactive	–
CN[C@H]1CCc2cc(OC)c(OC)c(OC)c2-c2ccc(OC)c(=O)cc21	67.4%	90.5%	47.1%	90.6%	24.2%	11.6%	inactive	–
CNC(=O)CN1CCC(Oc2cc3c(Nc4cccc(Cl)c4F)ncnc3cc2OC)CC1	11.2%	41.4%	16%	5.64%	50.7%	7.61%	inactive	–
O=C(Cc1ccc(-c2ccc(OCCN3CCOCC3)cc2)cn1)NCc1ccccc1	20.6%	20.2%	27.1%	11.9%	49.1%	9.81%	inactive	–
Cn1cc(-c2ccncc2)c(-c2ccc(OCc3ccc4ccccc4n3)cc2)n1	83.3%	98.3%	82.2%	65.2%	56.4%	38.2%	inactive	–
CCn1cc(-c2ccnc3[nH]c(-c4cccc(CN(C)C)c4)cc23)c(-c2ccc(NC(=O)N(C)C)cc2)n1	5%	8.23%	9.35%	5.95%	3.65%	2.71%	inactive	–
CCn1nnc2c(N3CCOCC3)nc(-c3ccc(NC(=O)Nc4ccc(C(=O)N5CCN(C)CC5)cc4)cc3)nc21	6.79%	6.26%	13.6%	5.28%	28.1%	26.6%	inactive	–
CC1COC2(CCN(c3nc(=O)c4cc(C(F)(F)F)cc([N+](=O)[O-])c4s3)CC2)O1 (stereo not drawn)	20.5%	70%	33.5%	29.9%	104%	110%	inactive	–
Cn1c2ccccc2c2c3c(c4c5ccccc5n(CCC#N)c4c21)CNC3=O	16%	7.7%	30.7%	54.6%	12.7%	15.7%	inactive	–
O=C(Nc1cn[nH]c1-c1nc2ccc(CN3CCOCC3)cc2[nH]1)NC1CC1	5.31%	12.9%	8.07%	4.19%	4.46%	3.55%	inactive	–
COc1ccc(C(=O)CC2(O)C(=O)Nc3c(Cl)ccc(Cl)c32)cc1 (stereo not drawn)	74.3%	85.7%	75.9%	62.1%	26.7%	11.2%	inactive	–
O=C(O)Cn1nnc(-c2cc(N3CCC(Oc4cc(F)ccc4Br)CC3)no2)n1	86%	127%	83.7%	95.6%	231%	114%	inactive	–
Cc1cc(Nc2ncnc3ccc(-c4ccc(CNCCS(C)(=O)=O)o4)cc23)ccc1Oc1ccn2ncnc2c1	5.93%	7.77%	7.94%	2.65%	3.66%	0.85%	inactive	–
CC(C)c1cc(-c2n[nH]c(=O)n2-c2ccc3c(ccn3C)c2)c(O)cc1O	5.55%	8.22%	8.97%	1.94%	4.99%	10.7%	inactive	–
C[C@]12CC[C@H](O)CC1=CCC1C2CC[C@]2(C)C(n3cnc4ccccc43)=CCC12 (stereo partly drawn)	6.89%	72.8%	21.9%	9.11%	109%	91.9%	inactive	–
O=C(CCCCCCNC(=O)c1cnc(N(c2ccccc2)c2ccccc2)nc1)NO	5.31%	7.75%	7.25%	11%	5.14%	3.58%	inactive	–
Cc1nc(N)ncc1-c1nc(N2CCOCC2)c2sc(C(C)(C)O)cc2n1	5.28%	8.49%	7.48%	1.99%	38.1%	14%	inactive	–
CC(C)(O)c1cc2nc(-c3cnc(N)nc3)nc(N3CCOCC3)c2s1	10.6%	10.4%	10%	2.52%	33.5%	24%	inactive	–
Nc1nc(NCCNc2ncc(-n3ccnc3)c(-c3ccc(Cl)cc3Cl)n2)ccc1[N+](=O)[O-]	16.9%	80%	44.4%	4.45%	9.17%	4.88%	inactive	–
COc1cc(-c2nn(C3CCC(N4CCN(C(C)=O)CC4)CC3)c3ncnc(N)c23)ccc1NC(=O)c1cc2ccccc2n1C (stereo not drawn)	5.39%	12.1%	20.7%	7.32%	34.5%	9.55%	inactive	–
COc1ccc(CC2c3cc(OC)c(OC)cc3CC[N+]2(C)CCC(=O)OCCCCCOC(=O)CC[N+]2(C)CCc3cc(OC)c(OC)cc3C2Cc2ccc(OC)c(OC)c2)cc1OC (stereo not drawn)	–	93.6% [at 5.51 µM]	58.2% [at 5.51 µM]	85.6% [at 5.51 µM]	45.2% [at 5.15 µM]	99% [at 5.15 µM]	–	18.4% [at 9.06 µM] (inactive)
Nc1ncnc2c1c(-c1cnc3[nH]ccc3c1)nn2C1CCCC1	6.52%	8.6%	8.28%	2.85%	7.53%	3.58%	inactive	–

— PubChem BioAssay (NCATS)
